Laboratory results as given in the supplement of paper PMC10646978.
± gives the standard deviation.

What follows are molecules tested on RAW-Dual (murine macrophage reporter line) (assay: NF-kB reporter (SEAP) activity fold change vs agonist alone; higher = enhanced NF-kB activity). Conditions: modulator concentration 10 µM; agonist: CpG ODN 1826 0.5 ug/mL.
Procedure, shortened: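 RAW-Dual murine macrophage reporter cells were plated at 50 000 per well in 384-well plates, pin-transferred compound to 10 μM final, and pre-incubated for 1 hour at 37 °C before a PRR agonist was added and the cells incubated overnight. NF-κB activity was read from supernatant SEAP with QUANTI-Blue at 620 nm absorbance, and IRF activity from Lucia luciferase with QUANTI-Luc by luminescence. Each signal was expressed as fold change by dividing by the mean agonist-only control on the same plate. Two replicate plates were averaged, with errors obtained by propagation.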
`CN(C)CCNC(=O)C(=O)NC(c1ccccc1)c1ccccc1` gave an NF-kB reporter of 1.03 ± 0.11. Molecule `Cc1ccsc1C(=CCCN1CCC[C@@H](C(=O)O)C1)c1sccc1C` has an NF-kB reporter of 1.06 ± 0.084. For `O=C1c2ccccc2C(=O)C1c1ccncc1`, the NF-kB reporter was 0.885 ± 0.066. `Oc1c2c(nc3cc(-c4ccc(Cl)cc4)nn13)CCS2` was tested, and the NF-kB reporter was 1.1 ± 0.09. For `CC(C(=O)N1CCN(S(=O)(=O)C2CC2)CC1)n1nc2c(cc1=O)CCC2` (centres undefined), the NF-kB reporter was 0.928 ± 0.086. `COc1ccc2c(C)nc(Nc3nc(C)cc(-c4ccccc4)n3)nc2c1` showed an NF-kB reporter of 0.791 ± 0.079. `COC(CNC(=O)c1cccc(Br)c1)c1ccccc1C` (centres undefined) gave an NF-kB reporter of 0.649 ± 0.056. For `COc1ccc(OC)c(C2CC(c3ccc(Cl)cc3)=NN2S(C)(=O)=O)c1` (centres undefined), the NF-kB reporter was 0.853 ± 0.073. `Cc1nc[nH]c1CN1CCc2c(c3ccccc3n2C)C1=O.Cl` gave an NF-kB reporter of 1.13 ± 0.28. In the case of `CC(=NNC(=O)CSc1nc2ccccc2n1Cc1ccccc1)c1ccc(Cl)cc1`, the NF-kB reporter is reported as 0.846 ± 0.068. In the case of `CN1CCN(C2=C(Cl)C(=O)N(c3cccc(Cl)c3)C2=O)CC1`, the NF-kB reporter is reported as 1.09 ± 0.079. `CC(=O)C1CCC2C3CC=C4CC(O)CCC4(C)C3CCC12C` (centres undefined) was tested, and the NF-kB reporter was 1.19 ± 0.29. `CC(C)CNC(=O)C(=O)Nc1ccc(C(C)C)cc1` was tested, and the NF-kB reporter was 1.03 ± 0.12. Molecule `COc1ccc(CCNCC(O)COc2cccc(C)c2)cc1OC.Cl` (centres undefined) has an NF-kB reporter of 0.68 ± 0.16. For `CCOc1ccc(C=c2sc3nc4ccccc4n3c2=O)cc1Cl`, the NF-kB reporter was 1.07 ± 0.064. For `O=C(CCCN1CCC(O)(c2ccc(Br)cc2)CC1)c1ccc(F)cc1` [Prestw-509], the NF-kB reporter was 0.892 ± 0.15. In the case of `CC(=O)Nc1ccc(S(=O)(=O)N2CCC(Oc3nc(C)cc(C)n3)C2)cc1` (centres undefined), the NF-kB reporter is reported as 1.13 ± 0.099. `Cc1cc(C)n(CC2CCN(Cc3ccc(Br)cc3)CC2)n1` showed an NF-kB reporter of 0.933 ± 0.049. `C#CCCCCCCCCCCCC(=O)CC(O)COC(C)=O` (centres undefined) showed an NF-kB reporter of 0.822 ± 0.073.
